Rows were chosen to be rich in hits. Some 1.3% of all compounds tested hit in one or more screens of this group.
AmpC detergent = qHTS Inhibitors of AmpC Beta-Lactamase (assay with detergent); P00811; AID 485294, 2010; Potency, µM (series often up to 114 µM), for the others: at the highest dose activity change, negative = inhibition, most hits filed as inhibitors; 0.041% of 370,000 active; AmpC hydrolysis of nitrocefin, absorbance 480 nm, 0.01% Triton;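 also: potency is read from the fitted curve at half-maximal effect; 0% = no-compound wells and -100% = no-enzyme wells; nearly all actives have a fitted effect of over 25% in size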
Target sequence (P00811 whole entry, looked up): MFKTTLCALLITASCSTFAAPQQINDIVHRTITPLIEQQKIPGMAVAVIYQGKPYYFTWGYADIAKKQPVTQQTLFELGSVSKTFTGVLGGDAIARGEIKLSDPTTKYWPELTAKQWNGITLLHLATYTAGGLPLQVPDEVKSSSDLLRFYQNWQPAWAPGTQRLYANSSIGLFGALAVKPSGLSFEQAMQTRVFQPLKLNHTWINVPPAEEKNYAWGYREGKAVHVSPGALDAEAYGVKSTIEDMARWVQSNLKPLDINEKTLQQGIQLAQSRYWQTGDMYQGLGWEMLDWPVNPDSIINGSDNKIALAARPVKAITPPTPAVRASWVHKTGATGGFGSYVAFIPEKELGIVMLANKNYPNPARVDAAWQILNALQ
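20 mM phosphate pH 7.0 + 0.01% (detergent screen) or 0.0001% Triton X-100; 5.3 nM AmpC reagent; cpd preinc 15 min RT; nitrocefin (800 uM stock) to start; A480 q20 s × 4 min; Activity was normalised to no-enzyme and no-compound control wells.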
AMA1 RON2 block = qHTS for Inhibitors of AMA1-RON; Towards Development of Antimalarial Drug Lead: Primary Screen; 0.2% of 360,000 active; Potency, µM (top dose mostly 58.2 µM), inactives show at the top dose activity change, negative = inhibition, usual class: inhibitors; AID 720542, 2013; Plasmodium falciparum AMA1 (3D7) - RON2 peptide interaction; AlphaScreen AMA1-biotinylated RON2 peptide binding;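 also: potency is read from the fitted curve at half-maximal effect; 0% = vehicle wells and -100% = peptide control; nearly all actives have a fitted effect of over 45% in size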
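AMA1 (3D7) with his tag at 25 nM final met compounds first, then biotinylated RON2 peptide at 25 nM; detection used donor plus acceptor beads, 10 µg/mL apiece, read by AlphaScreen after 30 min at room temperature.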
AmpC inh no detg = qHTS Inhibitors of AmpC Beta-Lactamase (assay without detergent); P00811; 0.52% of 330,000 active; Potency, µM (top dose mostly 57.1 µM), for the others: at the highest dose activity change, negative = inhibition, hits mostly inhibitors; AmpC nitrocefin hydrolysis, absorbance 480 nm, 0.0001% Triton;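 also: potency is read from the fitted curve at half-maximal effect; plate controls were no compound for no effect and no enzyme for full effect; nearly all actives have a fitted effect of over 20% in size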
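AmpC (5.3 nM in the dispensed reagent) in 20 mM phosphate pH 7.0 with 0.01% (detergent screen) or 0.0001% Triton X-100 was preincubated with compounds for 15 min at room temperature. Nitrocefin was then added from an 800 uM solution, and hydrolysis was followed at 480 nm.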
VACV Venus inh = qHTS for Stage-Specific Inhibitors of Vaccinia Orthopoxvirus: Venus Reporter Primary qHTS | Vaccinia virus Venus reporter expression, fluorescence | Potency, µM (highest dose often 36.5 µM), inactives show at the highest dose activity change, negative = inhibition, actives largely listed as inhibitors | 0.46% of 330,000 active; calls by dose curve; tested in A549 cells; also: potency is read from the fitted curve at half-maximal effect; % is scaled to controls: 0 for no effect and ±100 for the full control effect; nearly all actives have a fitted effect of over 30% in size
Vaccinia mCherry = qHTS for Stage-Specific Inhibitors of Vaccinia Orthopoxvirus: mCherry Reporter Primary qHTS; 0.63% of 310,000 active; Vaccinia virus mCherry reporter infection, fluorescence; Potency, µM (doses to about 36.5 µM), inactives show at the highest dose activity change, negative = inhibition, usual class: inhibitors; AID 720579, 2013; calls by dose curve; tested in A549 cells; also: potency is read from the fitted curve at half-maximal effect; % is scaled to controls: 0 for no effect and ±100 for the full control effect; nearly all actives have a fitted effect of over 35% in size
SARS PLpro yeast-1 = qHTS of Yeast-based Assay for SARS-CoV PLP. S. cerevisiae expressing SARS-CoV PLpro, growth rescue. Potency, µM (highest dose often 32.9 µM), for the others: at the top dose activity, positive = growth rescue, most hits filed as activators. 0.19% of 330,000 active. AID 485353, 2010; calls by dose curve; also: potency is read from the fitted curve at half-maximal effect; 0% is about no effect; nearly all actives have a fitted effect of over 55% in size
SARS PLpro yeast-2 = qHTS of Yeast-based Assay for SARS-CoV PLP: Hit Validation. shares compounds with SARS PLpro yeast-1. yeast expressing SARS-CoV PLpro, growth phenotype rescue. calls only. 19% of 1,000 active. AID 652038, 2013; call rule not given here
* hit, by the source's call; [ ] = dose if it differs, or a comment. Unless noted, calls follow the shape of the dose curve; as a rule, active = well fitted curve in the direction sought with a large enough effect; inconclusive = small, poorly fitted or top-dose-only effect, or another doubt; inactive = no such curve, though single readings can be large; an effect the other way counts as inactive or inconclusive.

Screening C(=N\Nc1nncc2ccccc12)/c1ccccn1 returned AmpC detergent -7%, AMA1 RON2 block 97%, AmpC inh no detg -5%, VACV Venus inh inconclusive, Vaccinia mCherry 10µM*, SARS PLpro yeast-1 13µM* and SARS PLpro yeast-2 inactive.
For CCc1ccc(OC2=NS(=O)(=O)c3ccccc32)cc1 the results were AmpC detergent -5%, AMA1 RON2 block -5%, AmpC inh no detg -4%[2.29 µM], VACV Venus inh inconclusive, Vaccinia mCherry inconclusive and SARS PLpro yeast-1 1%.
`Cc1ccc(/C=C/C(=O)OCC(=O)Nc2cccc(S(=O)(=O)N(C)C)c2)o1` gave AmpC detergent inconclusive, AMA1 RON2 block 5%[11.6 µM], AmpC inh no detg -19%, VACV Venus inh -17%, Vaccinia mCherry -18%, SARS PLpro yeast-1 3.2µM* and SARS PLpro yeast-2 inactive.
For Cc1ccc(CNC(=O)/C=C/c2ccc(Br)o2)cc1 the results were AmpC detergent inconclusive, AMA1 RON2 block -4%, AmpC inh no detg -57%, VACV Venus inh 0%, Vaccinia mCherry -7% and SARS PLpro yeast-2 inactive.
For COc1ccccc1NC(=S)NNC(=O)c1nn(C)c(C)c1Br the results were AmpC detergent 3%, AMA1 RON2 block 58%, AmpC inh no detg -20%, VACV Venus inh -13%, Vaccinia mCherry inactive, SARS PLpro yeast-1 16µM* and SARS PLpro yeast-2 inactive.
For OCC1CCCN(c2nc3cc4c(cc3cc2CNCc2cccc(C(F)(F)F)c2)OCO4)C1 (stereo not given) the results were VACV Venus inh -11% and Vaccinia mCherry -12%.
Screening CC1(C)S[C@@H]2[C@H](NC(=O)C(C(=O)O)c3ccccc3)C(=O)N2[C@H]1C(=O)O (stereo not given in full) returned AmpC detergent -4%, AMA1 RON2 block 37%, AmpC inh no detg -28%, VACV Venus inh -13%, Vaccinia mCherry -14% and SARS PLpro yeast-1 0%.
Screening Cc1c(N/N=C(\C#N)C(=O)c2ccc(Cl)cc2)c(=O)n(-c2ccccc2)n1C returned AmpC detergent 7%, AMA1 RON2 block 2%, AmpC inh no detg -16%, VACV Venus inh inconclusive, Vaccinia mCherry 11µM*, SARS PLpro yeast-1 13µM* and SARS PLpro yeast-2 inactive.
For COc1ccc(CN(Cc2ccccc2)C(=O)c2ccno2)cc1COc1ccc(NC(C)=O)cc1 the results were VACV Venus inh -8% and Vaccinia mCherry inactive.
`CCN(CC)C1CCN(C(=O)c2cnn(-c3nccc(-c4ccco4)n3)c2C(C)C)C1` (stereo not given) gave VACV Venus inh -4% and Vaccinia mCherry -11%.
`Cc1cc(S(=O)(=O)n2ccnc2)c(Cl)cc1Cl` gave AmpC detergent -2%, AMA1 RON2 block 3%, AmpC inh no detg -8%, VACV Venus inh -2%, Vaccinia mCherry -27% and SARS PLpro yeast-1 1%.
`Cc1cccc2c(C(O)c3cn(C)c4ccccc34)c[nH]c12` (stereo not given) gave VACV Venus inh 15% and Vaccinia mCherry -11%.
Cc1ccc(Nc2nc(NCCCN3CCOCC3)nc(N)c2[N+](=O)[O-])cc1C was read as AmpC detergent inconclusive, AMA1 RON2 block -13%, AmpC inh no detg 32%, VACV Venus inh -10%, Vaccinia mCherry -3% and SARS PLpro yeast-1 -7%.
For Cn1cc(/C=C/c2ccc3ccccc3n2)c2ccccc21 the results were VACV Venus inh 21% and Vaccinia mCherry -22%.

Compound activity as filed in PubChem BioAssay.
